# According to the supplement of paper PMC8728848:
# This excerpt belongs to a sample that is enriched for the strongest signals.
# Assays:
# Assay in all cases: glycan array binding signal (z-score within array); higher = stronger binding
# [1] = tested on: Gal(b1-3)GlcNAc(b1-3)GalNAc; conditions: glycan notation: IUPAC condensed, linker removed
# Summary of the method: (§1)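 The Consortium for Functional Glycomics database supplied 3228 glycan arrays, of which those lacking an available protein sequence were dropped. The binding signal, a within-array Z-score, was averaged across arrays of the same protein sequence and across linkers. Negative scores can be read as non-binding.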
# Gal(b1-3)GlcNAc6S = conditions: glycan notation: IUPAC condensed, linker removed
# Summary of the method: as §1
# Gal(b1-3)GlcNAc = conditions: glycan notation: IUPAC condensed, linker removed
# Summary of the method: as §1
# [2] = tested on: Gal(b1-3)[Fuc(a1-4)]GlcNAc(b1-2)Man(a1-3)[Gal(b1-3)[Fuc(a1-4)]GlcNAc(b1-2)Man(a1-6)]Man(b1-4)GlcNAc(b1-4)GlcNAc; conditions: glycan notation: IUPAC condensed, linker removed
# Summary of the method: as §1
# [3] = tested on: Gal(b1-3)[Fuc(a1-4)]GlcNAc(b1-2)Man(a1-3)[Gal(b1-3)[Fuc(a1-4)]GlcNAc(b1-2)Man(a1-6)]Man(b1-4)GlcNAc(b1-4)[Fuc(a1-6)]GlcNAc; conditions: glycan notation: IUPAC condensed, linker removed
# Summary of the method: as §1
# [4] = tested on: Gal(b1-3)[Fuc(a1-4)]GlcNAc(b1-3)Gal(b1-4)[Fuc(a1-3)]GlcNAc; conditions: glycan notation: IUPAC condensed, linker removed
# Summary of the method: as §1
# [5] = tested on: Gal(b1-3)[Fuc(a1-4)]GlcNAc(b1-2)Man; conditions: glycan notation: IUPAC condensed, linker removed; mutation: R125K
# Summary of the method: as §1
# [6] = tested on: Gal(b1-3)[Fuc(a1-4)]GlcNAc(b1-3)Gal(b1-4)GlcNAc; conditions: glycan notation: IUPAC condensed, linker removed
# Summary of the method: as §1
# Sequence of CHI3L1 (Homo sapiens), P36222 (P36222 whole entry): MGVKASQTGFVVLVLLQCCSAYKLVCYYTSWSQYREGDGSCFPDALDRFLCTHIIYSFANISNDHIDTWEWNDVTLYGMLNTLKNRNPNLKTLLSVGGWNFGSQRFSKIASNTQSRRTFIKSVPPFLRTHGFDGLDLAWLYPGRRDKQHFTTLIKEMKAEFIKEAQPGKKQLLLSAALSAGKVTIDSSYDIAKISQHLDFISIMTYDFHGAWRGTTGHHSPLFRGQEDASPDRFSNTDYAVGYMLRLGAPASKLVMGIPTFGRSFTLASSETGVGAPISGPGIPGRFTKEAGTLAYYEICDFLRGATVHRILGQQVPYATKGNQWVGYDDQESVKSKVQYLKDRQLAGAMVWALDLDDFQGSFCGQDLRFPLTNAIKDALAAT
# Sequence of Regenerating Gene IV (Homo sapiens), Q9BYZ8 (Q9BYZ8 whole entry, looked up): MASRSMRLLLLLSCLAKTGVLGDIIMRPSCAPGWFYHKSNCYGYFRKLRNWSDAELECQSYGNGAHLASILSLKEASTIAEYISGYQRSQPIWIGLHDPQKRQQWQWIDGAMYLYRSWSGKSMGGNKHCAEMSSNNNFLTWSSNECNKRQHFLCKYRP
# Sequence of Avaren (Actinomycete K97) (chain, as listed by the source): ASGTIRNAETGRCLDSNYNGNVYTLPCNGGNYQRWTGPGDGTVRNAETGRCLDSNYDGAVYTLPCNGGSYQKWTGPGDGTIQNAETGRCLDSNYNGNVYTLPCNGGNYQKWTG
# Sequence of SRLC (Mus musculus), Q8VIF6 (Q8VIF6 other isoform, or with tags, fused parts or gaps): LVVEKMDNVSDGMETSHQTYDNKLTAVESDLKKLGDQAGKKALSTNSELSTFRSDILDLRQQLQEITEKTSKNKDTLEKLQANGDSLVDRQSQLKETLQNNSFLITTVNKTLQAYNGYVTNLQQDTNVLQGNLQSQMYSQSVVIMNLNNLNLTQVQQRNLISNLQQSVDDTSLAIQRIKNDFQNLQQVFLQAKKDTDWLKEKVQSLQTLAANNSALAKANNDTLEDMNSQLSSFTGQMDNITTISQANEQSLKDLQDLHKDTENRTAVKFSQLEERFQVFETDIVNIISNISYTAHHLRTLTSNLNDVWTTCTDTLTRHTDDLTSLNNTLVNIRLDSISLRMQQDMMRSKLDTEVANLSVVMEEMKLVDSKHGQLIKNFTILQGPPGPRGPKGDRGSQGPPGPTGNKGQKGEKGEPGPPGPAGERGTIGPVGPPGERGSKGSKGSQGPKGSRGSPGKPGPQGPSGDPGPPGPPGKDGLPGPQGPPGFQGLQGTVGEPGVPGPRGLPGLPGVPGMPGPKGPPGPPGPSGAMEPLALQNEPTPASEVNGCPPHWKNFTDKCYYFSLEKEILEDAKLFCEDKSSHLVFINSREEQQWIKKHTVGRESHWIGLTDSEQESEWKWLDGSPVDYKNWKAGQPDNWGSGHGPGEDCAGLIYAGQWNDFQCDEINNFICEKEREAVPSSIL
# Sequence of PILRa (Mus musculus), Q2YSF3 (Q2YSF3 entry or part of it): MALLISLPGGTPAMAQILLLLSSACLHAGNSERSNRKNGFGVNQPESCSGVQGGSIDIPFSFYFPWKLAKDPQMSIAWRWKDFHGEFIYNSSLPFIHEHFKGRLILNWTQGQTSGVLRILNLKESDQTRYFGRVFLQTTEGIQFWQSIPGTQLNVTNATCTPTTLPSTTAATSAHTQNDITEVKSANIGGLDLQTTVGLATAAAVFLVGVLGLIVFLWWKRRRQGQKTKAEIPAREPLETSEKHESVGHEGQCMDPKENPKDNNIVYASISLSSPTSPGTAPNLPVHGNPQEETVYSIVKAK
# Sequence of PILRb (Mus musculus), Q2YSF2 (Q2YSF2 entry or part of it): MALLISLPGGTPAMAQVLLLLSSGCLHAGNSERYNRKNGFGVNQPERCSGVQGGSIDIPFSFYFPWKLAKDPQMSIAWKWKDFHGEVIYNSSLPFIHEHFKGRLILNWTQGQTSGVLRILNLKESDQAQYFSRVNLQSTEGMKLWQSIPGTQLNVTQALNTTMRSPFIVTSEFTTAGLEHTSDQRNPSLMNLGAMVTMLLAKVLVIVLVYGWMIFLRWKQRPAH
substance,measurement,setting,value
"CHI3L1 (Homo sapiens), P36222",glycan array binding signal (z-score),[1],-0.129
same,glycan array binding signal (z-score),Gal(b1-3)GlcNAc6S,0.72
"PILRb (Mus musculus), Q2YSF2",glycan array binding signal (z-score),Gal(b1-3)GlcNAc,-0.113
"PILRa (Mus musculus), Q2YSF3",glycan array binding signal (z-score),[2],0.063
MpAFP RI GFP (Marinomonas primoryensis),glycan array binding signal (z-score),[3],2.74
same,glycan array binding signal (z-score),[4],-0.369
Avaren (Actinomycete K97),glycan array binding signal (z-score),[3],1.53
"Siglec-8 (Homo sapiens), Q9NYZ4",glycan array binding signal (z-score),[5],0.797
"Regenerating Gene IV (Homo sapiens), Q9BYZ8",glycan array binding signal (z-score),[6],-0.208
"SRLC (Mus musculus), Q8VIF6",glycan array binding signal (z-score),[4],4.49
